Laboratory results from the supplement of paper PMC10849652.
Of roughly 7,900 targets only a part is listed; those with a hit were picked by preference. About 0.6% of all pairs of compound and target were hits.

Tests used:
Assay in all cases: log2 fold change, soluble protein after heating vs DMSO (PISA); higher = thermal stabilisation; K562 cells, 10 uM, 30 min; active = over 0.2 and 3.5 SD of the protein, either way, in both replicates (recomputed)
[1] = compound: C1=CC=C(C=C1)[C@H](COC2=CC3=C(C=C2)NC(=O)N3)NC(=O)C4=CC=CN(C4=O)CC5=CC(=C(C=C5)F)F
Outline: (§1)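 Quantification of soluble protein used TMTpro 16plex LC-MS/MS, with channel sums equalised. Samples were the supernatant after 21,000xg for 90 min of pooled aliquots from K562 cells (2×10^6 cells/mL) treated with 10 μM compound for 30 min, heated for 3 min over 48°C-58°C, and extracted in PBS with 0.5% NP-40 at 4°C. Values, from duplicates, describe thermal stability against control samples on a log2 fold-change scale.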

[2] = compound: CC1=C(SC2=C1C(=N[C@H](C3=NN=C(N32)C)CC(=O)N)C4=CC=C(C=C4)Cl)C
Outline: as §1

[3] = compound: CC1=C2C(=CC=C1)N=C(N(C2=O)C3=CC=CC=C3C)CN4C=NC5=C(N=CN=C54)N
Outline: as §1

[4] = compound: Cc1sc2c(c1C)C(c1ccc(Cl)cc1)=N[C@@H](CC(=O)OC(C)(C)C)c1nnc(C)n1-2
Outline: as §1

[5] = compound: c1ccc([C@@H]2C[C@H]2NC2CCNCC2)cc1
Outline: as §1

Measured: log2 fold change

GDI1 (UniProt P31150)
inactive: [1] -0.025 | [2] 0.054 | [3] 0.043 | [4] -0.022 | [5] -0.025

GABARAPL1 isoform 2 (UniProt Q9H0R8)
inactive: [1] 0.02 | [2] 0.094 | [3] 0.073 | [4] -0.022 | [5] -0.036

GATA1 (UniProt P15976)
inactive: [1] 0.061 | [2] -0.014 | [3] 0.064 | [4] 0.117 | [5] 0.029

GBE1 (UniProt Q04446)
inactive: [1] -0.116 | [2] 0.01 | [3] -0.009 | [4] 0.03 | [5] 0.008

HMGCR isoform 3 (UniProt P04035)
inactive: [1] -0.011 | [2] 0.034 | [3] 0.045 | [4] 0.111 | [5] 0.043

GMEB1 (UniProt Q9Y692)
inactive: [1] 0.02 | [2] 0.084 | [3] -0.007 | [4] 0.024 | [5] 0.022

HEATR5B (UniProt Q9P2D3)
inactive: [1] -0.029 | [2] -0.015 | [3] 0.052 | [4] -0.071 | [5] 0.016

GALC (UniProt P54803)
UniProt P54803, sequence (P54803 whole entry, looked up): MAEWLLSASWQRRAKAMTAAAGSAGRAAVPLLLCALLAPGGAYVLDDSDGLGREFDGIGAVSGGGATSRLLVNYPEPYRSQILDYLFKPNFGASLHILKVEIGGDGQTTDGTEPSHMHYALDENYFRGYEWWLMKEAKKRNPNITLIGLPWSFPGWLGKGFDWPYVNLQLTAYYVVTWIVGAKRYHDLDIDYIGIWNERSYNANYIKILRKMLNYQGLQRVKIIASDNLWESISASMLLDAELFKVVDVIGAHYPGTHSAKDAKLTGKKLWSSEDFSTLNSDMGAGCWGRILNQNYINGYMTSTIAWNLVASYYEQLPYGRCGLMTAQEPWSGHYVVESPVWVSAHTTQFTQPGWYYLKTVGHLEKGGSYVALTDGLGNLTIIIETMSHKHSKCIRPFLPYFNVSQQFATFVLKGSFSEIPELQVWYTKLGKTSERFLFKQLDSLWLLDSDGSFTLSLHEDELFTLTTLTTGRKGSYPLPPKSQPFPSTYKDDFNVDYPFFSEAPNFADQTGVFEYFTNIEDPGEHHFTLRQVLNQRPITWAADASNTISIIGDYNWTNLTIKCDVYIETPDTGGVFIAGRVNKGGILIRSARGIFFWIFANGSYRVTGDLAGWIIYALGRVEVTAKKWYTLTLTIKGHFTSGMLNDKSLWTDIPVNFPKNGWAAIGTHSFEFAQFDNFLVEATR
inactive: [1] 0.046 | [2] 0.055 | [3] 0.055 | [4] -0.043 | [5] 0.006

GGA2 (UniProt Q9UJY4)
inactive: [1] -0.023 | [2] 0.014 | [3] -0.035 | [4] 0.041 | [5] -0.047

GYS1 (UniProt P13807)
UniProt P13807, sequence (P13807 whole entry, looked up): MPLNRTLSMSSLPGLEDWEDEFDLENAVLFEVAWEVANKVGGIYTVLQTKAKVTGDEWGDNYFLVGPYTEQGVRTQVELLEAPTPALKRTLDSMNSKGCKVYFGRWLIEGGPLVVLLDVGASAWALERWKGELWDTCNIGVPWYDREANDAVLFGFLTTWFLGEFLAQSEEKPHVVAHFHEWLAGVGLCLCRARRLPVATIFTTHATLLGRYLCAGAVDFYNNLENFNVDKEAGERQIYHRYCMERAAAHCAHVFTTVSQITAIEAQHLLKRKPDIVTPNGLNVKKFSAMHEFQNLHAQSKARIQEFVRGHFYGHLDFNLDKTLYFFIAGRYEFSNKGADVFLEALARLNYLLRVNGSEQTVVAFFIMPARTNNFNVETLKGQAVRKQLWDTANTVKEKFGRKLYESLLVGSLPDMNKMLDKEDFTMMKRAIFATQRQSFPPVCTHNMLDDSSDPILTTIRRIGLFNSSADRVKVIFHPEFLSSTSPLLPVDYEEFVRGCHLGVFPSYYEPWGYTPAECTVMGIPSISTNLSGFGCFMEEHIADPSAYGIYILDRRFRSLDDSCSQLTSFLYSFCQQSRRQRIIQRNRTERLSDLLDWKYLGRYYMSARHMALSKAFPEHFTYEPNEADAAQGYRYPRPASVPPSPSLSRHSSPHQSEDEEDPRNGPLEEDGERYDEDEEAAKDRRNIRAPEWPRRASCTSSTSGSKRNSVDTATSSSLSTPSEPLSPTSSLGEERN
inactive: [1] 0.007 | [2] -0.13 | [3] -0.02 | [4] 0.023 | [5] 0.054

FNTB (UniProt P49356)
inactive: [1] -0.034 | [2] 0.401 | [3] -0.017 | [4] 0.269 | [5] -0.044

H2AFX (UniProt P16104)
inactive: [1] 0.103 | [2] -0.353 | [3] -0.374 | [4] -0.043 | [5] 0.206

GSK3B isoform 2 (UniProt P49841)
UniProt P49841, sequence (P49841 whole entry, looked up): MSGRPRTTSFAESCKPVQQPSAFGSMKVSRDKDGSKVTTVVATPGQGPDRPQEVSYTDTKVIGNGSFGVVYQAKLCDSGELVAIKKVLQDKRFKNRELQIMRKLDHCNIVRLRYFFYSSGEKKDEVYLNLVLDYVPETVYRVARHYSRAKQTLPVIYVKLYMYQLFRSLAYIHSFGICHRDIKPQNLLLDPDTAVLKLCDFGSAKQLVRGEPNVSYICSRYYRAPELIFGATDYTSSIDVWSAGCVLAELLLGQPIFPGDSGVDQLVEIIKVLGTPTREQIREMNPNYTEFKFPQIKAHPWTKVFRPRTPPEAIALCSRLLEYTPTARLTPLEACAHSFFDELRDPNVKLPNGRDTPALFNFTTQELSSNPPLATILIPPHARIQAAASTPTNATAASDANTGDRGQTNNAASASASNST
inactive: [1] 0 | [2] 0.083 | [3] 0.026 | [4] -0.016 | [5] -0.008

GALNT1 (UniProt Q10472)
inactive: [1] -0.034 | [2] 0.069 | [3] -0.002 | [4] -0.01 | [5] -0.007

GEMIN5 (UniProt Q8TEQ6)
UniProt Q8TEQ6, sequence (Q8TEQ6 whole entry, looked up): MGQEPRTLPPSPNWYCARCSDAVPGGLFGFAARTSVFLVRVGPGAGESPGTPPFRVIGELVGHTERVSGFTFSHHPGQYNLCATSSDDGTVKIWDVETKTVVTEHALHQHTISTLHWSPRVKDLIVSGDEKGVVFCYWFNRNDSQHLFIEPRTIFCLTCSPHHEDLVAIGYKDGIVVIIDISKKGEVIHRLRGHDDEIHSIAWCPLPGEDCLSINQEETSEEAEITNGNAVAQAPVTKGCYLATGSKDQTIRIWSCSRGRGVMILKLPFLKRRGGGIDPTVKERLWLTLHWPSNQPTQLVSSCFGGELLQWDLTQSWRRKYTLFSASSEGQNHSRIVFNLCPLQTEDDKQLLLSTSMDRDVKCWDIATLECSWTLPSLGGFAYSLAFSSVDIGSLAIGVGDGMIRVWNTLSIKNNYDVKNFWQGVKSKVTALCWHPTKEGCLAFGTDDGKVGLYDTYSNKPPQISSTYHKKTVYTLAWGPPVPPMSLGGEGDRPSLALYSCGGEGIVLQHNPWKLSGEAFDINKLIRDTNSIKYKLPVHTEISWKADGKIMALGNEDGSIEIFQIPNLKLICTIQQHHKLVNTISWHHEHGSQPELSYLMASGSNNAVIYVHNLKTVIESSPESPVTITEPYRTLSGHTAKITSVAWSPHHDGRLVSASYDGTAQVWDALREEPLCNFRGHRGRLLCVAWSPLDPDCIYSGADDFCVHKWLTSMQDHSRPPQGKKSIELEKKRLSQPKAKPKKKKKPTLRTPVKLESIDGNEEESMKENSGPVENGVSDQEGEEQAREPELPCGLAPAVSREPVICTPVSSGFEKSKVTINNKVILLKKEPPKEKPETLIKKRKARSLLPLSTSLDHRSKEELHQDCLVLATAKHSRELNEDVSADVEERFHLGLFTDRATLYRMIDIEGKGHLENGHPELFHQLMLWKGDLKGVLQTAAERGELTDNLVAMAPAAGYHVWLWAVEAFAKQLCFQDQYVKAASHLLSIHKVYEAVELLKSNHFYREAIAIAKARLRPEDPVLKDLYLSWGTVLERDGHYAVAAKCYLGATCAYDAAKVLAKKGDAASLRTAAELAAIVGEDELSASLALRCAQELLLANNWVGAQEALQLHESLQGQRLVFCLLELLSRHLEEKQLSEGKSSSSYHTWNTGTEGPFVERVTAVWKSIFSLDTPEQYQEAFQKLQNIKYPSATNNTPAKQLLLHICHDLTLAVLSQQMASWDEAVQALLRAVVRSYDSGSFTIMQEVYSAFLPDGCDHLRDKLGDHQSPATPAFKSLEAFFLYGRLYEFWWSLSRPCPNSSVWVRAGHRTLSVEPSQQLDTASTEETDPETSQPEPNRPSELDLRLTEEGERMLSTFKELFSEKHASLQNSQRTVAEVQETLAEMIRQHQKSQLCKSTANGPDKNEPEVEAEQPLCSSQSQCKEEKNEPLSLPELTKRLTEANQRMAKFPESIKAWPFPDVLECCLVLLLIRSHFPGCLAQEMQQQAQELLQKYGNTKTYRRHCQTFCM
inactive: [1] -0.004 | [2] -0.019 | [3] 0.022 | [4] 0.021 | [5] 0.005

GLCCI1 (UniProt Q86VQ1)
inactive: [1] -0.088 | [2] -0.041 | [3] 0.137 | [4] 0.013 | [5] -0.075

GNAI3 (UniProt P08754)
inactive: [1] -0.005 | [2] 0.019 | [3] 0.011 | [4] -0.154 | [5] -0.032

FAM91A1 (UniProt Q658Y4)
inactive: [1] 0 | [2] 0.04 | [3] 0.028 | [4] 0.013 | [5] -0.043

FUT8 (UniProt Q9BYC5)
inactive: [1] 0 | [2] 0.068 | [3] -0.06 | [4] -0.168 | [5] 0.049

GOPC (UniProt Q9HD26)
inactive: [1] -0.315 | [2] -0.016 | [3] 0.018 | [4] 0.169 | [5] -0.054

GNB2 (UniProt P62879)
UniProt P62879, sequence (P62879 whole entry, looked up): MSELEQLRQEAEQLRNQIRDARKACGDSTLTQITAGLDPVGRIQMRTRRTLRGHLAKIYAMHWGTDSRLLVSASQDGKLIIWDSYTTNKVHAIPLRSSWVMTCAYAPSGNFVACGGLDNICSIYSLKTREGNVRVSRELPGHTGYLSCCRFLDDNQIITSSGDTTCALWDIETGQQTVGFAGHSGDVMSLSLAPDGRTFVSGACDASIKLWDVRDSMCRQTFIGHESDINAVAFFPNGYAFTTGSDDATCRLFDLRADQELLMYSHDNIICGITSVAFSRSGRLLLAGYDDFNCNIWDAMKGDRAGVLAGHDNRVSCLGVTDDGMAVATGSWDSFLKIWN
inactive: [1] 0.025 | [2] 0.045 | [3] 0.029 | [4] -0.09 | [5] -0.015

HNRNPK isoform 2 (UniProt P61978)
inactive: [1] -0.027 | [2] 0.012 | [3] 0.047 | [4] -0.023 | [5] 0.013

HLTF (UniProt Q14527)
inactive: [1] 0.003 | [2] 0.012 | [3] 0.062 | [4] 0 | [5] -0.001

HADHB (UniProt P55084)
inactive: [1] -0.238 | [2] 0.235 | [3] 0.2 | [4] 0.363 | [5] -0.085

FKBP7 (UniProt Q9Y680)
inactive: [1] -0.027 | [2] 0.005 | [3] 0.091 | [4] 0.009 | [5] 0.102

FBXO7 (UniProt Q9Y3I1)
UniProt Q9Y3I1, sequence (Q9Y3I1 whole entry, looked up): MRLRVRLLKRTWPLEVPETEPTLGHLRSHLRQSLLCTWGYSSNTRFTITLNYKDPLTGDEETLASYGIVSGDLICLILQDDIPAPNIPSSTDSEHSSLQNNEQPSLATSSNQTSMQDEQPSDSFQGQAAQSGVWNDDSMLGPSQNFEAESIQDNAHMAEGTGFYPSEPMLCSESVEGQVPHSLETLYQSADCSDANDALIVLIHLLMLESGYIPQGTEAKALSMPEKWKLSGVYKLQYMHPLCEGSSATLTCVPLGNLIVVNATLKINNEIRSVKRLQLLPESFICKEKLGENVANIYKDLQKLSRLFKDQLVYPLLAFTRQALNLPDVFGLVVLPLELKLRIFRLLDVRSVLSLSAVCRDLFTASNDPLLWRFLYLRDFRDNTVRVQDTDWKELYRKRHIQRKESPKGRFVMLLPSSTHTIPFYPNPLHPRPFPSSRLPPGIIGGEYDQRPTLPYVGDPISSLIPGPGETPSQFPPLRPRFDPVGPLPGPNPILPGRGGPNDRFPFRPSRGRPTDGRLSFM
inactive: [1] -0.002 | [2] 0.033 | [3] 0.045 | [4] -0.033 | [5] 0.024

FUCA2 (UniProt Q9BTY2)
inactive: [1] 0.055 | [2] -0.004 | [3] 0.005 | [4] 0.034 | [5] 0.006

GCDH (UniProt Q92947)
inactive: [1] 0.021 | [2] 0.012 | [3] 0.036 | [4] -0.043 | [5] -0.019

FDXR isoform 7 (UniProt P22570)
inactive: [1] -0.069 | [2] 0.106 | [3] 0.038 | [4] -0.037 | [5] -0.01

HDAC1 (UniProt Q13547)
inactive: [1] 0.004 | [2] 0 | [3] -0.004 | [4] 0.03 | [5] 0.154

HP1BP3 (UniProt Q5SSJ5)
inactive: [1] 0.015 | [2] -0.04 | [3] 0.087 | [4] 0.142 | [5] 0.011

HDDC2 (UniProt Q7Z4H3)
UniProt Q7Z4H3, sequence (Q7Z4H3 whole entry, looked up): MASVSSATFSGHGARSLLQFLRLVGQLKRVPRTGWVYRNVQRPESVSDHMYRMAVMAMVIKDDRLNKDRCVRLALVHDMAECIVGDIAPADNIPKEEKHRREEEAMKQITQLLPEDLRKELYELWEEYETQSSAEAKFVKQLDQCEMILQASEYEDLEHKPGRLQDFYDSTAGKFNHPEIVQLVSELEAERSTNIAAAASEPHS
inactive: [1] 0.009 | [2] 0.057 | [3] -0.012 | [4] -0.071 | [5] -0.038

GPX4 (UniProt P36969)
UniProt P36969, sequence (P36969 whole entry, looked up): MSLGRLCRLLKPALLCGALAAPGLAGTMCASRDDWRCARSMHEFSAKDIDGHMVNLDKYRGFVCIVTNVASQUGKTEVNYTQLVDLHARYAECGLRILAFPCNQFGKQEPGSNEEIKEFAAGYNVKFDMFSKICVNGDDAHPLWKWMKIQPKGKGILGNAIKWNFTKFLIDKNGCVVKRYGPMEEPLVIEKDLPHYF
inactive: [1] 0.029 | [2] 0.001 | [3] 0.017 | [4] -0.064 | [5] 0.028

GBF1 (UniProt Q92538)
inactive: [1] -0.078 | [2] 0.036 | [3] 0.072 | [4] -0.005 | [5] 0.003

HTATIP2 isoform 3 (UniProt Q9BUP3)
UniProt Q9BUP3, sequence (Q9BUP3 whole entry, looked up): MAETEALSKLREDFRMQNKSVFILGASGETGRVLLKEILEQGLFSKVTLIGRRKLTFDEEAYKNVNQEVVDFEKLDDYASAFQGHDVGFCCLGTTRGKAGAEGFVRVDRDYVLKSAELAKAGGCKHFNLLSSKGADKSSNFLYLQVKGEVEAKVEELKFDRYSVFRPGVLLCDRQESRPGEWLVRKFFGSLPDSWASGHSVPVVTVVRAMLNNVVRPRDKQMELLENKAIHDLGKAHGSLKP
inactive: [1] 0.063 | [2] 0.031 | [3] 0.059 | [4] 0.028 | [5] -0.03

HNRNPH1 (UniProt P31943)
inactive: [1] -0.032 | [2] -0.007 | [3] 0.045 | [4] -0.015 | [5] -0.017

FECH isoform 2 (UniProt P22830)
inactive: [1] 0.008 | [2] 0.03 | [3] 0.023 | [4] -0.07 | [5] -0.08

FLNA (UniProt P21333)
inactive: [1] -0.11 | [2] 0.016 | [3] 0.049 | [4] 0.019 | [5] -0.008

HAX1 (UniProt O00165)
inactive: [1] -0.112 | [2] -0.008 | [3] 0.063 | [4] 0.008 | [5] -0.002

GABARAPL2 (UniProt P60520)
UniProt P60520, sequence (P60520 whole entry, looked up): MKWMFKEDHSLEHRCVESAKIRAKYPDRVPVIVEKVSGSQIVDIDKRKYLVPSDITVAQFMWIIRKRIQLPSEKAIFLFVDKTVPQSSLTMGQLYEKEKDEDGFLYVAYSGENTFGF
inactive: [1] 0.037 | [2] 0.035 | [3] 0.039 | [4] -0.038 | [5] -0.055

HSD17B12 (UniProt Q53GQ0)
inactive: [1] 0.013 | [2] 0.061 | [3] 0.066 | [4] 0.042 | [5] -0.008

GSR (UniProt P00390)
inactive: [1] 0.006 | [2] 0.044 | [3] 0.034 | [4] -0.023 | [5] -0.003

GATD1 (UniProt Q8NB37)
inactive: [1] -0.038 | [2] 0.043 | [3] 0.019 | [4] 0.019 | [5] 0.007
